Experimental data: PubChem BioAssay (NCATS)
Where “and” joins values, the source holds several entries; their conditions need not be identical. Equal values may be shown once. Inconclusive results are not listed. Calls of active or inactive are those of the source. The call rests on the fitted dose curve; in most records, active means well fitted inhibition curve with a large enough effect; inconclusive means small, poorly fitted or top-dose-only effect; inactive means flat fitted curve, though single readings scatter.

Legend:
CRL-7250 = normal cell line; test: Cytotoxic Profiling of Annotated Libraries Using Quantitative High-Throughput Screening (AID 1296008); conditions: Five cell lines viability, CellTiter-Glo ATP luminescence, 48-72 h; max response: hits give low values
Procedure, shortened: (§1)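 Compounds were pin-transferred onto cells and incubated 48 or 72 hr at 37 degree Celsius, 95% humidity. CellTiter-Glo was added, plates sat 10 min at room temperature, then ATP-coupled luminescence was imaged as the viability read-out.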

HEK293 = test: as above; conditions: Five cell lines viability, CellTiter-Glo ATP luminescence, 48-72 h; max response: hits give low values
Procedure, shortened: as §1

HaCat [1] = test: as above; conditions: Five cell lines viability, CellTiter-Glo ATP luminescence, 48-72 h; max response: hits give low values
Procedure, shortened: as §1

KB-3-1 = test: as above; conditions: Five cell lines viability, CellTiter-Glo ATP luminescence, 48-72 h; max response: hits give low values
Procedure, shortened: as §1

NIH3T3 = test: as above; conditions: Five cell lines viability, CellTiter-Glo ATP luminescence, 48-72 h; max response: hits give low values
Procedure, shortened: as §1

MCC-13 = test: qHTS assay to identify novel small-molecules to repurpose for Merkel cell carcinoma treatment (AID 1296009); conditions: MCC and control cell lines, CellTiter-Glo viability, 72 h; series mostly up to 46 µM
Procedure, shortened: (§2)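 Luminescence from CellTiter-Glo, read 10 min after addition at room temperature, reported viability following a 72 hr, 37 degree celsius treatment with NPC or MIPE compounds in titration; values normalized to plate controls.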

MCC-26 = test: as above; conditions: MCC and control cell lines, CellTiter-Glo viability, 72 h; series mostly up to 46 µM
Procedure, shortened: as §2

MKL-1 = test: as above; conditions: MCC and control cell lines, CellTiter-Glo viability, 72 h; series mostly up to 46 µM
Procedure, shortened: as §2

HACAT [2] = test: as above; conditions: MCC and control cell lines, CellTiter-Glo viability, 72 h
Procedure, shortened: as §2

HEK293T = test: as above; conditions: MCC and control cell lines, CellTiter-Glo viability, 72 h; at 44.8 µM (top of the series) unless noted
Procedure, shortened: as §2

[3] = at 44.8 µM (top of the series) unless noted
Further: nearly all actives have a fitted effect of over 60% in size.
On the % scale 0 is the no-effect control and ±100 the full control effect; potency means the concentration at half of the fitted maximal effect.

CN(C)CC[C@@H](c1ccc(Cl)cc1)c1ccccn1
inactive: max response (CRL-7250) 4.72% | max response (HEK293) -2.7% | max response (HaCat [1]) 0.999% | max response (KB-3-1) -22.8% | outcome (NIH3T3) | Potency (MCC-13) | Potency (MCC-26) | Potency (MKL-1)

CC(C)C(=O)c1c(C(C)C)nn2ccccc12
inactive: max response (CRL-7250) -8.07% | max response (HEK293) -1.74% | max response (HaCat [1]) 2.88% | max response (KB-3-1) -2.88% | max response (NIH3T3) -15.3% | Potency (MCC-13) | Potency (MCC-26) | Potency (MKL-1)

O=C1O[C@H](CO)[C@@H](O)[C@H](O)[C@H]1O
inactive: outcome (CRL-7250) | outcome (HEK293) | outcome (HaCat [1]) | max response (NIH3T3) -2.57% | outcome (HACAT [2]; [3]) | outcome (HEK293T) | Potency (MCC-13) | Potency (MCC-26) | Potency (MKL-1)

C[C@@H]1CN(c2c(F)c(F)c3c(=O)c(C(=O)O)cn(C4CC4)c3c2F)C[C@H](C)N1
inactive: max response (CRL-7250) -3.49% and -4.42% | max response (HEK293) -18.5% and -5.83% | outcome (HaCat [1]) | max response (NIH3T3) -2.2% and -0.725% | outcome (HACAT [2]; at 9.27 µM (top of the series)) | outcome (HACAT [2]; at 17.4 µM (top of the series)) | Potency (MCC-13) | Potency (MCC-26) | Potency (MKL-1)

NCC(=O)CCC(=O)O
inactive: max response (CRL-7250) -2.12% | outcome (HEK293) | max response (HaCat [1]) -9.5% | max response (KB-3-1) 1.71% | outcome (NIH3T3) | outcome (HEK293T) | Potency (MCC-13) | Potency (MCC-26) | Potency (MKL-1)

Cc1cc2nc3c(=O)[nH]c(=O)nc-3n(C[C@H](O)[C@H](O)[C@H](O)CO)c2cc1C
inactive: outcome (CRL-7250) | max response (HEK293) -5.47% | max response (HaCat [1]) -19.1% | max response (NIH3T3) 4.08% | Potency (MCC-13) | Potency (MCC-26) | Potency (MKL-1)

CN(C)CCCN1c2ccccc2Sc2ccc(Cl)cc21
active: Potency (MKL-1) 23.7 µM

CN(C)CCOC(C)(c1ccccc1)c1ccccn1 (stereo not drawn)
inactive: Potency (MCC-13) | Potency (MCC-26) | Potency (MKL-1)

OCCN1CCN(CCCN2c3ccccc3Sc3ccc(Cl)cc32)CC1
active: Potency (HEK293) 11.9 µM | Potency (MCC-26) 26.6 µM
inactive: max response (KB-3-1) -16%

O=C1NC(=O)[C@@]2(CCOc3ccc(F)cc32)N1
inactive: outcome (HEK293T) | Potency (MCC-13) | Potency (MCC-26) | Potency (MKL-1)

CNCC(O)c1ccc(O)c(O)c1 (stereo not drawn)
inactive: max response (HaCat [1]) -0.0091% | max response (NIH3T3) -1.98%
active: Potency (MKL-1) 16.8 µM

O=C1Nc2ccc(Cl)cc2[C@@](C#CC2CC2)(C(F)(F)F)O1
inactive: max response (CRL-7250) -9.32% and 4.5% | outcome (HaCat [1]) | max response (KB-3-1) 17.8% and -24.9% | max response (NIH3T3) 3.57% | outcome (HACAT [2]; [3]) | Potency (MCC-26)

CNCCC(Oc1ccc(C(F)(F)F)cc1)c1ccccc1 (stereo not drawn)
inactive: max response (KB-3-1) 2.04%
active: Potency (MKL-1) 26.6 µM

CN1[C@@H]2CC(OC(=O)[C@H](CO)c3ccccc3)C[C@H]1[C@@H]1O[C@@H]12 (stereo partly drawn)
inactive: outcome (HEK293T) | Potency (MCC-13) | Potency (MCC-26) | Potency (MKL-1)

CC1=C(CC(=O)O)c2cc(F)ccc2/C1=C\c1ccc(S(C)=O)cc1 (stereo not drawn)
inactive: outcome (HaCat [1])

CCN(CC)CCCC(C)Nc1c2ccc(Cl)cc2nc2ccc(OC)cc12 (stereo not drawn)
active: Potency (CRL-7250) 16.8 µM | Potency (HEK293) 7.5 µM and 3.17 µM | Potency (MCC-13) 23.7 µM | Potency (MKL-1) 15 µM
inactive: max response (KB-3-1) -7.27%

C=Cc1c(C)c2cc3[nH]c(cc4nc(cc5nc(cc1[nH]2)C(C)=C5CCC(=O)O)C(CCC(=O)O)=C4C)c(C)c3C=C
inactive: max response (HEK293) -10.7% | outcome (HaCat [1]) | max response (KB-3-1) -3.43% | max response (NIH3T3) -14.7% | outcome (HACAT [2]; [3]) | Potency (MCC-13) | Potency (MCC-26) | Potency (MKL-1)

CCCCN(CCCC)CC(O)c1cc(Cl)cc2c1-c1ccc(Cl)cc1/C2=C/c1ccc(Cl)cc1 (stereo not drawn)
inactive: max response (HaCat [1]) -7.84% | max response (KB-3-1) -7.25% | Potency (MCC-13) | Potency (MCC-26)

COc1ccc2cc1Oc1ccc(cc1)C[C@H]1c3c(cc4c(c3Oc3cc5c(cc3OC)CCN(C)[C@@H]5C2)OCO4)CCN1C
inactive: outcome (HaCat [1]) | max response (KB-3-1) 0.814% | outcome (HACAT [2]; [3]) | Potency (MCC-13) | Potency (MCC-26)
active: Potency (HEK293) 10.6 µM and 7.31 µM | Potency (MKL-1) 23.7 µM

CN(C)CCC=C1c2ccccc2CCc2ccccc21
inactive: outcome (HaCat [1]) | max response (KB-3-1) -15.7% | max response (NIH3T3) -1.26% | outcome (HACAT [2]; [3]) | Potency (MCC-13) | Potency (MCC-26) | Potency (MKL-1)

CCN(CC)CCNC(=O)c1c(C)[nH]c(/C=C2\C(=O)Nc3ccc(F)cc32)c1C
active: Potency (HEK293) 8.41 µM | Potency (MCC-13) 23.7 µM | Potency (MKL-1) 2.99 µM
inactive: max response (KB-3-1) -5.42% | max response (NIH3T3) -10.6%

NC1[C@H]2CN(c3nc4c(cc3F)c(=O)c(C(=O)O)cn4-c3ccc(F)cc3F)C[C@@H]12 (stereo partly drawn)
inactive: Potency (MCC-26)
active: Potency (HEK293) 15 µM | Potency (NIH3T3) 16.8 µM

C[C@]12C[C@H](O)[C@H]3[C@@H](CCC4=CC(=O)CC[C@@]43C)[C@@H]1CC[C@@H]2C(=O)CO
inactive: max response (CRL-7250) 3.36% | outcome (HEK293) | max response (HaCat [1]) 1.38% | outcome (HEK293T) | Potency (MCC-13) | Potency (MCC-26) | Potency (MKL-1)
